Assay outcomes from PubChem BioAssay.
This is a sample that favours compounds with a hit; in the whole collection about 22% have one here.
cytoskel mod: cytoskeleton assembly modification; HUVEC TNFa F-actin phalloidin imaging, high content; inhibition, % at 2 µM; AID 836; actives 0.18% (n = 91,000);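 active = inhibition above the batch mean plus 3 SD and confirmed as a hit by visual image inspection, cut at about 30% in these data, passing the limit was not always enough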
E-sel TNF inh: blocks E-selectin expression induced by TNF alpha; inhibition, % at 2 µM; actives 0.71% (n = 120,000); HUVEC TNFa-induced E-selectin immunofluorescence, high content;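 active = inhibition above the batch mean plus 3 SD, and confirmed as a hit on visual image review, cut at about 43% in these data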;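 note: 0% = TNF-stimulated DMSO wells and 100% = unstimulated control wells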
CYP2C19 act: activators of human cytochrome P450 2C19 | P33261 | recombinant CYP2C19, luciferin-H EGE luminescence; hits give high values; 0 = fully inhibited enzyme, 1 = untreated enzyme | activation factor at 5 µM | 96,000 tested, under 10 active;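 active = activation factor of at least 2 at 5 µM in the primary screen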;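 note: 0 = wells with 2.5 mM tranylcypromine and 1 = vehicle-only wells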
CYP2C9 act: CYP2C9 (human) activation | actives 1.4% (n = 96,000) | activation factor at 5 µM | AID 1024 | recombinant CYP2C9, luciferin-H conversion, luminescence; hits give high values; factor 1 = untreated enzyme, 0 = blocked;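 active = activation factor of 2 or more for CYP2C9 at a 5 µM dose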;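 note: 0 = sulfaphenazole-blocked wells and 1 = vehicle-only wells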
Target sequence (P11712 whole entry, looked up): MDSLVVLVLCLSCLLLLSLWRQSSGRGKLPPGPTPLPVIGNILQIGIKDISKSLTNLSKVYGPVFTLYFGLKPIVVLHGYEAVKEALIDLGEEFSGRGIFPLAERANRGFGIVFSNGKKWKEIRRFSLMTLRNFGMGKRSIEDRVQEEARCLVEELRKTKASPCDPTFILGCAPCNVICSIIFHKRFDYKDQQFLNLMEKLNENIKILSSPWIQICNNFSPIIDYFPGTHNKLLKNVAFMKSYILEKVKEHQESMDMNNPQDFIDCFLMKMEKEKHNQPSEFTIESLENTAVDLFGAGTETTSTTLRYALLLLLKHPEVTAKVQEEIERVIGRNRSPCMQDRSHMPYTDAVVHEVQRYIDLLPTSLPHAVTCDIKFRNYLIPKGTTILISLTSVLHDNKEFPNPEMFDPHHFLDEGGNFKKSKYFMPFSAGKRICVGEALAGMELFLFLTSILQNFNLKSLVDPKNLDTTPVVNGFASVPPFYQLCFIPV
CYP2C19 inhib: blocks human cytochrome P450 2C19. P33261. CYP2C19 Supersomes, luciferin-H EGE luminescence, 30 min. inhibition, % at 5 µM. actives 21% (n = 96,000);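 active = CYP2C19 inhibition above a set limit at 5 µM in the primary screen, cut at about 50% in these data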;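 note: plate controls were negative control wells for no effect and 2.5 mM tranylcypromine positive control for full effect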
CYP2C9 inhib: inhibitors of human CYP2C9. P11712. CYP2C9 Supersomes, luciferin-H conversion, luminescence. inhibition, % at 5 µM. actives 20% (n = 96,000). AID 777;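 active = blocking of liver enzyme CYP2C9 beyond about 50% at 5 µM, limit read from the data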
Active calls of the source: *; . = no result given.

SMILES	cytoskel mod	E-sel TNF inh	CYP2C19 act	CYP2C9 act	CYP2C19 inhib	CYP2C9 inhib
C1CCc2c(nc3nnnn3c2NC2CCCC2)C1	-9.7	-0.3	0.9	0.8	7.4	16.2
CCN(CC)C(=O)Cn1cnc2sc(C(=O)N3CCN(c4ccc(OC)cc4)CC3)c(C)c2c1=O	-1.6	-0.3	1	0.5	3.5	45.3
COC(=O)c1cc(NS(=O)(=O)c2ccc(NC(C)=O)cc2)cc(C(=O)OC)c1	-2.4	2.1	0.5	0.6	52.7*	38.4
O=S1(=O)C=CC(Nc2cccc(Cl)c2)C1 (stereo not drawn)	8.7	-4.9	0.8	0.3	18.1	71.0*
Cc1ccc(S(=O)(=O)c2cnc(-c3ccccc3)nc2Oc2ccccc2)cc1	-73.2	.	1	0.9	2.4	6.3
O=C(COc1ccc2ccccc2c1)Nc1ccc(Cc2ccncc2)cc1	-18.0	29.7	0.1	0.1	89.8*	94.8*
CCN=C1SC(CC(=O)Nc2sc(C)c(C)c2C(=O)OC)C(=O)N1CC (stereo not drawn)	-2.2	-0.3	0.6	0.8	42.5	17.3
Cc1cc2nnc(SCC(=O)OC(C)C)n2c2ccccc12	-0.6	-25.3	0.8	2.6*	24.1	-159.8
O=C(Nc1ccc2nn(-c3ccccc3)nc2c1)c1ccc2c(c1)OCCO2	2.8	15.0	0.4	0.4	58.9*	55.5*
Cc1ccc(S(=O)(=O)N2CCOCC2)cc1C(=O)Nc1ccc(-c2cn3ccsc3n2)cc1	.	-16.7	0.7	0.7	33.2	31.6
Cc1nnc(NC(=O)C2(c3ccccc3)CCOCC2)s1	-4.9	23.7	0.5	0.8	50.4*	18.0
Cc1cc(C)c(S(=O)(=O)N(C)CC(=O)N2CCCCC2)c(C)c1	-0.4	-11.7	0.6	2.9*	44.2	-185.0
COc1ccc(OCCNS(=O)(=O)c2ccccc2)cc1	-34.8	-11.7	0.1	0.2	86.1*	82.0*
Cc1cccc(N2CCN(C(=O)c3cc(C)oc3C)CC2C)c1 (stereo not drawn)	.	2.4	.	.	.	.
CC(=O)c1c(C(C)=O)c(C)n(NC(=O)c2ccc(Cl)cc2)c1C	7.1	-7.6	0.9	0.6	12.0	44.8
CCN(CC)CC(=O)n1c2c(c3ccccc31)CCCC2	.	-32.6	0.6	1.2	37.2	-15.7
CCOC(=O)n1c(=O)n(Cc2ccccc2)c2ccccc21	44.4	-10.5	0.3	0.8	70.3*	18.2
Cc1onc(-c2ccccc2)c1C(=O)Nc1sc2c(c1C#N)CCC2	.	-54.4	1	0.3	3.7	68.5*
O=C(CCCn1c(SCC(=O)NCC2CCCO2)nc2ccccc2c1=O)NCC1CCCO1 (stereo not drawn)	-2.1	.	0.8	0.6	24.1	43.5
COC(=O)C(O)(CC(=O)Nc1cccc(SC)c1)C(F)(F)F (stereo not drawn)	-20.5	-17.6	0.7	0.9	32.2	11.4
Cn1c(OCc2ccco2)nc2c1c(=O)n(Cc1ccc(Cl)c(Cl)c1)c(=O)n2C	-10.9	-14.9	0.7	0.8	31.4	22.2
C(=N\Nc1nc(-c2ccccc2)cs1)/c1cccnc1	-10.2	-36.5	0.1	0.1	92.9*	88.7*
COC(=O)c1ccc(C)c(NC(=O)CCSc2ccc(Cl)cc2)c1	16.7	-51.9	0.5	0.6	49.3	38.6
Cc1cc(=O)[nH]c(Nc2ccc(C(=O)OC(C)C)cc2)n1	.	12.4	0.7	0.7	25.9	27.0
Cc1ccc(N2CCN(CCc3nc4cc(NC(=O)c5ccco5)ccc4n3C)CC2)cc1	-5.3	3.4	0.6	0.3	44.5	69.0*
O=C(Nc1cccc(F)c1)NC1CCCCC1	3.2	-42.5	0.4	0.6	55.0*	41.0
CCCn1c(CN2CCN(c3cccc(Cl)c3)CC2)nc2c1c(=O)n(C)c(=O)n2C	-9.8	61.9*	0.8	0.6	24.8	42.2
COCCNC(=O)CN(c1ccc(OC)c(OC)c1)S(=O)(=O)c1ccc(C)cc1	15.4	-21.8	1	0.8	4.0	19.2
COc1ccccc1NC(=O)CSc1nnc(C2CCCCC2)n1C	0.0	-4.4	0.3	0.9	65.4*	8.5
